# High-throughput results deposited in PubChem BioAssay by National Center for Advancing Translational Sciences (NCATS).
# CCT chaperon mod = High-Throughput Screening for Modulators of Cytosolic Chaperonin Activity. purified chaperonin ATPase assay, HTRF ADP detection, 30 min. activity change, % (test concentration not listed), hits read low. 0.3% of 360,000 active; in the data active means activity change below about -30%; further: on the % scale 0 is the no-effect control and ±100 the full control effect
#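 First, chaperonin was dispensed at 40 nM or 20 nM final depending on batch activity. Next, compounds were pinned at 76 uM and ATP added at 10 uM. After 30 min at 37 °C, ADP detection reagents ran 30 min at ambient temperature.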
# Nrf2 block = Nrf2 qHTS screen for inhibitors | 2.1% of 360,000 active | A549 ARE-Fluc reporter, luciferase luminescence, 18-24 h | Potency, µM (series often up to 46 µM), for inactives: at the top dose activity change, negative = inhibition, actives largely listed as inhibitors; further: potency means the concentration at half of the fitted maximal effect; on the % scale 0 is the no-effect control and ±100 the full control effect; nearly all actives have a fitted effect of over 60% in size
#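 Concentration-response testing used A549 ARE_Fluc cells at 5000 cells/well. Following an 18-24 h compound incubation, viability was read by fluorescence (Ex 405/Em 525) and luciferase output by luminescence.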
# Nrf2 activator = qHTS of Nrf2 Activators; AREc32 ARE-luciferase reporter (MCF7-derived line), luminescence, 24 h; Potency, µM (top dose mostly 46.1 µM), for the others: at the top dose activation, most hits filed as activators; 0.31% of 410,000 active; further: potency means the concentration at half of the fitted maximal effect; % of control where 0% means no effect; nearly all actives have a fitted effect of over 65% in size
#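 For detection, Steady-Glo was added and plates sat 30 min at RT; before that, AREc32_Fluc cells grown overnight in OPTI-MEM/5% FBS had been treated with 23 nL compound for 24 hr at 37 deg C.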
# A549 viability = Nrf2 qHTS screen for inhibitors: counterscreen for cytotoxicity; AID 504648, 2011; A549 ARE-Fluc cells, CellTiter-Fluor viability, 18-24 h; Potency, µM (titrated, usually from 46 µM), inactives show at the highest dose activity change, negative = cytotoxicity, most hits filed as inhibitors; 0.16% of 390,000 active; further: potency means the concentration at half of the fitted maximal effect; on the % scale 0 is the no-effect control and ±100 the full control effect
#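 Cytotoxicity counterscreen: CellTiter-Fluor fluorescence was measured in A549 ARE_Fluc cells after 18-24 h of compound exposure in a concentration series. The subsequent BugLite luminescent read reports ARE-luciferase activity.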
# TCR activator = Activators of T cell receptors: qHTS campaign; 330,000 tested, under 10 active; primary human leukocytes, anti-CD3, IL-2 HTRF, 48 h; AID 504894, 2011; Potency, µM (highest dose often 9.22 µM), for inactives: top-dose activation of IL-2 secretion, actives largely listed as activators; further: % of control where 0% means no effect
#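 Activity was scored as IL-2 release from primary human leukocytes given only a TCR signal (a-CD3 beads) plus compound for 48 hr. Detection used a two-antibody HTRF format read at 665nm.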
# AT treatment = qHTS Assay for Identifying a Potential Treatment of Ataxia-Telangiectasia | F2112 A-T fibroblasts, KAP-1 phosphorylation AlphaLISA; neocarzinostatin DNA damage 30 min before lysis | Potency, µM (highest dose often 57.5 µM), for inactives: at the top dose activation, usual class: activators | 0.19% of 320,000 active | AID 485349, 2010; further: potency means the concentration at half of the fitted maximal effect; % of control where 0% means no effect; nearly all actives have a fitted effect of over 45% in size
#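 ATM-like activity read as KAP-1 phosphorylation via AlphaLISA donor/acceptor antibody pairs after lysis and 6 hr at 25C. Cells were ATM-null patient fibroblasts (F2112, hTERT), dosed 60 min, then exposed to the DSB inducer NCS for 30 min.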
# The depositor's hits bear a star; ? = inconclusive; nt = no result given; [ ] = another dose, or the depositor's remark. Compounds with a hit are over-represented: about 2.6% of the library has one in this group of screens. Unless noted, the call rests on the fitted dose curve; in most records, active means well fitted curve in the direction sought with a large enough effect; inconclusive means small, poorly fitted or top-dose-only effect, or another doubt; inactive means no such curve, though single readings can be large; an effect the other way counts as inactive or inconclusive.
SMILES,CCT chaperon mod,Nrf2 block,Nrf2 activator,A549 viability,TCR activator,AT treatment
CC(C)CNc1ncnc2onc(-c3ccc(Cl)cc3)c12,nt,-7.8%,0.0%,1.0%,nt,nt
C[C@@H]1CN([C@H](C)CO)C(=O)CCCn2cc(nn2)CO[C@H]1CN(C)C(=O)c1cc(-c2ccccc2)on1,-2.9,nt,1.7%,nt,nt,nt
CN(CC(O)CON=C1c2ccccc2-c2ccccc21)S(=O)(=O)c1ccc(Br)cc1 (stereo not given),-1.6,20.6µM*,2.0%,?,-1.4%[46.1 µM],4.5%
COc1ccccc1N1CCN(C(=O)CCn2cnc3onc(-c4ccc(F)cc4)c3c2=O)CC1,nt,-2.6%,-0.9%,5.2%,nt,nt
Cc1cc(C)cc(NC(=O)CCn2c(=O)c3cccn3c3ccccc32)c1,0.3,16.4µM*,3.2%,-14.2%,8.0%,1.6%
Cc1ccc(OCCCCN2CCc3ccccc3C2)c(C)c1,-2.5,8.4%,-0.3%[9.22 µM],9.4%,7.7%,35.5µM*
CN(C)c1nc(/C=C(\C#N)C(N)=O)c(Cl)n1-c1ccc(F)cc1,-1.0,?,?,-15.3%,0.0%,0.6%
N#CC1=C(NC=NCc2ccccc2)Oc2ccc3ccccc3c2C1c1ccccc1 (stereo not given),nt,18.4µM*,nt,-23.2%,nt,nt
Cc1occc1-c1nnc(SCC(N)=O)n1Cc1ccccc1,-3.5,nt,-0.2%,-4.7%,-3.5%,1.9%
CC(=O)OCC(=O)[C@@]1(O)[C@H](C)C[C@H]2[C@@H]3CCC4=CC(=O)C=C[C@]4(C)[C@@]3(F)[C@@H](O)C[C@@]21C,0.8,?,-0.2%,-10.8%,3.2%,2.3%
COc1ccc(NS(=O)(=O)c2cc(NC(=O)C3CC3)ccc2N2CCCCC2)cc1,1.4,16.4µM*,0.5%,-14.5%,-5.4%,3.2%
O=C(CSc1cn(CC(=O)N2CCCCCC2)c2ccccc12)Nc1ccccc1F,nt,20.6µM*,0.9%,-10.6%,nt,nt
CCCCCc1ccc(OCCC[n+]2ccccc2)c(CCCCC)c1,-0.6,13µM*,-3.2%,?,5.2%,9.5%
CCn1c(=NC(=O)CCS(=O)(=O)c2ccccc2)sc2cccc(OC)c21,1.0,?,6.7%,-22.9%,-4.6%,-1.2%
COc1ccc(CC(=O)Nc2cccc(-c3nnc(-c4ccco4)o3)c2)cc1,1.4,6.51µM*,-0.6%,?,-3.3%,-3.9%
O=C(NCc1cccnc1)c1ccc(S(=O)(=O)N2CCCCCC2)cc1,-3.3,-28.2%,0.5%,3.2%,3.7%,4.7%
Cc1c(Cl)cccc1NC(=O)CNC(=O)Cc1n[nH]c(=O)c2ccccc12,-3.4,-0.5%,-0.1%,0.6%,5.2%[46.1 µM],4.2%
O=C(Cc1cccs1)OCC(=O)c1ccco1,-3.1,23.4%,-0.7%,-0.8%,0.4%,4.4%
COc1ccccc1CCC(=O)OCC(=O)c1c(N)n(CC(C)C)c(=O)n(C)c1=O,2.8,?,0.6%,-6.0%,8.5%,2.3%
N#Cc1ccc(-c2cccnc2)nc1SCc1ccc(Cl)c(Cl)c1,0.7,23.1µM*,8.2%,-15.4%,4.3%[46.1 µM],-0.5%
C=CC[C@@H](Cc1ccc(F)cc1)C(=O)OC[C@H]1CCCN1C(=O)[C@@H](CC=C)CC(=O)N[C@H](CO)Cc1ccccc1,-0.3,18.4µM*,1.2%,?,3.1%,-3.9%
O=C(c1ccc(F)cc1F)C1CCN(c2ccc([N+](=O)[O-])cn2)CC1,-1.0,23.1µM*,0.6%,-16.8%,0.1%,-1.4%
COc1ccc(NC(=O)CSc2oc(-c3ccco3)nc2S(=O)(=O)c2ccccc2)c(OC)c1,nt,9.8%[9.27 µM],6.2%,-4.7%,nt,nt
COc1cc(OC)cc(-c2nnc(NC(=O)CCS(=O)(=O)c3ccc(F)cc3)o2)c1,3.2,20.6µM*,?,?,-2.2%,8.3%
CCn1cc2nc(SCc3cccc(C)c3)n(CCc3ccccc3)c(=O)c2n1,nt,?,-1.2%,-2.8%,nt,nt
SMILES,CCT chaperon mod,Nrf2 block,Nrf2 activator,A549 viability,TCR activator,AT treatment
CCOCCCn1c(SCC(=O)NC2CCCCC2)nc2ccccc2c1=O,-85.9*,nt,-0.2%,nt,nt,nt
Cc1nc(-c2cccc(NC(=O)c3ccc(-n4nccc4C)cc3)c2)cs1,1.8,16.4µM*,-0.5%,-9.7%,3.3%,1.1%
Cc1cc(C)cc(OCCSc2nc3ccc(NC(=O)c4ccc5c(c4)OCO5)cc3s2)c1,nt,2.8%,4.8%,4.1%,nt,nt
Cc1ccc(C(=O)NCc2cccnc2)cc1S(=O)(=O)N1CCCCCC1,0.1,8.2µM*,0.1%,-4.3%,2.8%,-0.7%
Cc1ccccc1Cn1nc(C)c(NC(=O)c2cc(CC(C)C)on2)c1C,-0.4,?,0.5%,4.1%,-11.1%,1.8%
CCc1c(C)nc2ncnn2c1N1CCCC(C(=O)NCc2cccs2)C1 (stereo not given),-1.1,?,-0.3%,-7.0%,1.2%,1.7%
COc1ccc(C)cc1NC(=S)N1CC(C)OC(C)C1 (stereo not given),-47.6*,0.1%,-0.4%,-2.1%,2.8%,-4.2%
COc1ccccc1CCC(=O)N1CCC(n2nccc2NC(=O)C2CCOC2)CC1 (stereo not given),0.3,-1.4%,-0.4%,1.5%,1.5%,5.9%
COc1ccc(Br)cc1CNC(=O)c1cc(=O)[nH]c2ccc(S(=O)(=O)N3CCCCC3)cc12,nt,nt,-0.7%,8.8%,nt,nt
Cc1ccc2onc(CNC(=O)NCc3cccc(Cl)c3)c2c1,nt,16.9%,3.2%,9.3%,nt,nt
O=C(Nc1cccnc1Cl)c1ccc(Cl)c([N+](=O)[O-])c1,1.1,1.4%,0.0%,-6.1%,-4.0%[46.1 µM],1.5%
NNC(=O)c1oc2nc(-c3ccc(Cl)cc3)cc(-c3ccccc3)c2c1N,0.2,10.3µM*,-0.4%,19.5%,-3.5%,9.8%
CCOC(=O)c1cnc2c(ccc3ccccc32)c1Nc1ccccc1O,nt,12.5%,5.3%,-0.9%,nt,nt
O=C(COc1ccc(F)cc1)Nc1nc(-c2ccccn2)cs1,-0.9,-16.1%,0.6%,-17.9%,3.3%,0.9%
O=C(O)CSc1nc2ccccc2n1-c1ccccc1,-0.9,-19.0%,-0.3%,?,1.8%,0.4%
Cc1c(C(=O)N2CCCCCC2)c(S(=O)(=O)Nc2ccc(OC(F)(F)F)cc2)c(C)n1C,nt,?,4.6%,-10.1%,nt,nt
COc1cc2c(s1)c1cnn(Cc3ccccc3F)c(=O)c1n2C,nt,-16.2%,nt,13.5%,nt,nt
CCOC(=O)c1sc2nc(C)nc(NCc3ccc(F)cc3)c2c1C,0.8,?,2.4%,0.2%,6.4%,2.5%
